A number with no mark means an inactive call.

The test in a line: basal 3T3-L1 adipocyte mitochondrial potential changes, profiling panel, cell-based, JC-1 fluorescence, 3T3-L1 adipocytes, 24 h, 100 nL compound (AID 1168). Further: test concentration not given here. The note with it: JC-1 mitochondrial fluorescence, higher = more signal, called active from +8 up or from −8 down.
Take `CC(=O)NCCCC[C@@H]1NC(=O)[C@@H]2C[C@H](C(=O)NCCCCCNC(=O)CS)[C@H](c3cccc(OCCO)c3)N2C1=O`: the z-score is -0.843.

For the compound `COc1ccccc1CN1C(=O)c2ccccc2[C@@]2(Cc3ccccc3N(CC(C)C)C2=O)[C@@H]1c1ccc(CO)cc1`, the z-score was 0.211.

As to `CC(CO)N1C(=O)[C@@H]2C3C(=O)OCCC/C=C\[C@H]3OC23C=CCN(C(C)(C)C)C(=O)[C@@H]13` (stereo not given in full), the z-score is 0.521.

As to `CC1(C)[C@@H]2CC(C(O)C3C=CC4C(=O)N(Cc5ccccc5)C(=O)C4N3n3cnnc3)=C[C@H]1C2` (stereo not given in full), the z-score is 0.352.

As to `O=C1C[C@@](C(=O)NC2CC2)(c2ccc([N+](=O)[O-])cc2)[C@@H](c2ccc(CO)cc2I)N1C1CCCCC1`, the z-score was -0.604.

On to `NC(=O)NCC#Cc1ccc2c(c1)[C@]1(C(=O)N2)[C@H](C(=O)Nc2nc3ccccc3s2)[C@H]2C(=O)O[C@H](c3ccccc3)[C@H](c3ccccc3)N2[C@@H]1c1ccccc1OCCO`, for which the z-score is 2.92.

`O=C1c2ccccc2[C@](Cc2ccccc2I)(C(=O)NCC(F)(F)F)[C@H](c2ccc(CO)cc2)N1Cc1ccccc1Cl`: the z-score was 0.149.

Turning to `CCC[C@@H]1C[C@@]1(CCC)[C@@H](NS(=O)(=O)c1cccc2cccnc12)c1ccc(Cl)cc1`, the z-score was 0.112.

As for `CCCC[C@@H]1C[C@H]1[C@@H](NC(=O)c1ccco1)c1ccc(-c2ccccc2)cc1`, the z-score was -0.168.

As for `Cc1ccc(S[C@]2(C(=O)NCCCN(C)C)CC(=O)N(Cc3cc(C(F)(F)F)cc(C(F)(F)F)c3)[C@@H]2c2ccc(CO)cc2)cc1`, the z-score was -0.849.

Values taken from PubChem BioAssay.
